Our source for the inhibition values is PubChem BioAssay AID800 (PCMD, 2007).

Out of some 220,000 compounds screened, about 650 (0.3%) were called active. Only a selection was taken, and actives are over-represented in it overall. A number with no mark means an inactive call. No stated cut-off is given here; in the data, active means inhibition above about 40%; inactive means the rest.

What is called inhibition is the drop in the measured response relative to a control, in per cent.

Chain of Coagulation factor XII (Homo sapiens) (P00748 20-372 limits assumed): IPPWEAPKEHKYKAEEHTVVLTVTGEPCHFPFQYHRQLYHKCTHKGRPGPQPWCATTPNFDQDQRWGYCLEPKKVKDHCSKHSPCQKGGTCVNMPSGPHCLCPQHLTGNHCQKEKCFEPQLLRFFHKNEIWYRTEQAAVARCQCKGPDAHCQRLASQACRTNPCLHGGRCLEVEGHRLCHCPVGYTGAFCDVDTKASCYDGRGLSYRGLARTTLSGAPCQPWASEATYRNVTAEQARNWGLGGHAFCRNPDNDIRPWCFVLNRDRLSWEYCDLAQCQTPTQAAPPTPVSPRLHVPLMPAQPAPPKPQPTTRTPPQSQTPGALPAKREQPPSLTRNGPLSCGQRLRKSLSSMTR
Chain of Coagulation factor XII (Homo sapiens) (P00748 373-615 limits assumed): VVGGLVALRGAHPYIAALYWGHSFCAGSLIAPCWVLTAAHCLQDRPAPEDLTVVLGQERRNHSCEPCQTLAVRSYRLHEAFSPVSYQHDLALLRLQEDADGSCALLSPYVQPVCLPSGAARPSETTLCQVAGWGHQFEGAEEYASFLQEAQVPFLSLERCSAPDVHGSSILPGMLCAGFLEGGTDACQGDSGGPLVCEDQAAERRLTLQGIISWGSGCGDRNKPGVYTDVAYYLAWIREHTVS

This test concerns the target Coagulation factor XII (Homo sapiens) (UniProt P00748). The test can be described thus: coagulation factor XIIa activity inhibition – biochemical, 1536-well, primary screen (AID 800).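 Further: 0% = enzyme with no compound and 100% = blank without enzyme.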 The following applies: purified FXIIa, Boc-QGR-AMC fluorogenic substrate, 2 h; at 5 µM; stronger effect = higher value.
Take `CCCCN1Cc2c(nc3cc(-c4ccccc4)[nH]n3c2=O)C1=O`: the inhibition is -5.1%.

Consider `O=C(NCc1cccnc1)c1cnc2ccccc2n1`, for which the inhibition was 8.13%.

Consider `O=c1[nH]nc(SCCS(=O)(=O)c2ccc(F)cc2)n1-c1ccccc1C(F)(F)F`, for which the inhibition is 6.99%.

For `Cc1cnc(NC(=O)c2ccccn2)s1`, the inhibition was 7.08%.

For `COc1ccc(SC[C@H](Cc2ccccc2)N2CCN(CCc3ccccc3)CCC2=O)cc1`, the inhibition was 9.1%.

`C=C1CCN([C@H](C(=O)NCc2cc(OC)c(OC)c(OC)c2)C(C)C)S(=O)(=O)c2ccccc21`: the inhibition was 4.35%.

On to `CN(C)/C=C1/C(=O)Nc2ccccc21`, for which the inhibition is 8.66%.

Take `Cc1ccc(-n2ncc3c2ncn2nc(-c4ccco4)nc32)c(C)c1`: the inhibition was 14.2%.

On to `CCOC(=O)c1cn(CC)c2cc(F)c(F)cc2c1=O`, for which the inhibition is 4.45%.

With `O=C(NNS(=O)(=O)c1ccccc1C(F)(F)F)c1cc2ncc(C(F)(F)F)cc2s1`, the inhibition is 9.81%.

With `S=c1[nH]nc(-c2cc(-c3ccsc3)n[nH]2)n1-c1ccccc1`, the inhibition is 4.05%.

For the compound `O=C1NNC(c2ccccc2)=N/C1=C\c1ccc(Cl)cc1`, the inhibition is 0.78%.

In the case of `CC(C)(C)C(=O)NNC(=O)c1ccc(Oc2cc(Cl)cc(Cl)c2)o1`, the inhibition was 8.39%.

With `CN(c1ccc(OCC(=O)NC2=NCCS2)cc1)S(=O)(=O)c1ccc(F)cc1`, the inhibition was 7.4%.

`CCOC(=O)CSc1nc(C)c(Oc2ccc(Cl)cc2Cl)c(=O)[nH]1`: the inhibition is 10.3%.

Turning to `CC(C)(C)NC(=O)/C(=C/c1cccnc1)NC(=O)c1ccco1`, the inhibition was 15.3%.

With `CSc1nc(C)nc(C2CC2)c1C#N`, the inhibition was 1.66%.

Turning to `Cc1c(C#N)c2ncn(CC#N)c(=O)c2n1-c1ccccc1`, the inhibition is 7.67%.

Take `CS(=O)(=O)c1ccc2nc(NC(=O)c3ccc(N4CCCC4=O)cc3)sc2c1`: the inhibition was 1.85%.

Take `O=C(CS(=O)(=O)c1cn(Cc2cccc(F)c2)c2ccccc12)N1CCCCC1`: the inhibition was 14.4%.

As to `COc1ccc2oc(N)c(C=O)c(=O)c2c1`, the inhibition was 8.71%.

Consider `C=CCC1(C#N)C(=S)NC(C)=C(C(=O)OCC)C1c1ccccc1` (stereo not given), for which the inhibition was 6.96%.

Regarding `COc1cccc(Nc2nnc(SCC(=O)N3CC(=O)Nc4ccccc43)s2)c1`, the inhibition is 5.5%.

`O=C(NCc1ccc2c(c1)OCO2)c1sccc1Br`: the inhibition was 8.69%.

For `CSc1nnc(SCc2nc3sc(C(=O)O)c(C)c3c(=O)[nH]2)s1`, the inhibition was 10.1%.

Consider `CC(C)=CCC/C(C)=C/C(=O)O`, for which the inhibition was 4.62%.

In the case of `O=C(Nc1cccnc1Oc1ncnc2cc(Cl)ccc12)c1ccc(F)cc1`, the inhibition is 0.47%.

In the case of `CCOC(=O)COc1nc(C)cc(C(F)(F)F)c1C#N`, the inhibition is -0.55%.

For the compound `COC(=O)c1c(C)oc(C)c1S(=O)(=O)NCc1ccc(Cl)cc1`, the inhibition is 6.03%.

As to `NC(=O)C1=C[C@@H](c2csc3ccccc23)C[C@@H](OCc2ccc(CO)cc2)O1`, the inhibition was 5.57%.

With `CSCC[C@H](NC(=O)CCCn1nnc2ccccc2c1=O)C(=O)O`, the inhibition is 4.87%.

Take `CCC1SC(CC)C(=O)N(CC(=O)NC2CCCCC2)C1=O` (stereo not given): the inhibition was 101% (active).

Regarding `COc1ccc(Nc2ncnc3sc(-c4ccccc4)cc23)c(OC)c1`, the inhibition was 4.94%.

On to `Cc1nc(N)[nH]c(=O)c1Oc1cccc(C(F)(F)F)c1`, for which the inhibition was 3.61%.

With `CNC(=O)c1cccc2nc3ccccc3nc12`, the inhibition is 6.68%.

Turning to `O=C1CCC(=O)N(O)CCCCCNC(=O)CCC(=O)N(O)CCCCCNC(=O)CCC(=O)N(O)CCCCCN1`, the inhibition was 6.14%.

For `COc1cc(OC)c2ccc(=O)oc2c1C(CCN1CCN(c2ccccc2)CC1)c1ccc2c(c1)OCO2` (stereo not given), the inhibition is 7.95%.

Regarding `CN(C)C(=O)c1coc2nc3ccccc3nc12`, the inhibition is 7.55%.

As to `CC(C)=CCc1c(O)c(CC=C(C)C)c2occ(-c3ccc(O)cc3)c(=O)c2c1O`, the inhibition is 7.17%.

`CCC/C(C)=N\Nc1nc2c(c(=O)n(C)c(=O)n2C)n1C`: the inhibition was 5.02%.

Turning to `Cc1ccccc1NC(=O)Nc1ccccc1N1CCCCC1`, the inhibition was 5.71%.

Regarding `O=C(NC1CC1)C1=C[C@H](c2c[nH]c3ccccc23)C[C@H](OCc2ccc(CO)cc2)O1`, the inhibition was 1.62%.

Turning to `Nc1ccccc1Sc1cc(Cl)nnc1Cl`, the inhibition was 12.7%.

On to `Nc1nc(Sc2ncccc2[N+](=O)[O-])n[nH]1`, for which the inhibition was 7.38%.

On to `O=[N+]([O-])c1cc([N+](=O)[O-])c2cccnc2c1O`, for which the inhibition is 3.18%.

Regarding `CCOC(=O)c1c(N)sc2c1CCCC2=O`, the inhibition was 5.97%.

With `COc1ccc2[nH]c(C(=O)Nc3ccccc3Cl)cc2c1`, the inhibition was 6.03%.

On to `CCc1nnc(NC(=O)CCC(=O)NCc2ccccc2OC)s1`, for which the inhibition was 15%.

In the case of `C#CCOCCOCCOCCNc1nc(N2CCN(C(=O)[C@H](CCC(=O)O)n3cc(C(N)CO)nn3)CC2)nc(N2CCN(C(=O)[C@H](CCCCN)n3cc(C(N)CC(C)C)nn3)CC2)n1` (stereo not given in full), the inhibition was 5.53%.

With `CCOC(=O)c1c(NC(=S)NC(=O)c2ccco2)sc2c1CCCC2`, the inhibition is 23.9%.

Take `Cc1ccc(SCc2c(C(=O)N/N=C/C3CC=CCC3)nnn2-c2nonc2N)cc1` (stereo not given): the inhibition was 9.39%.

On to `COCc1cc(=O)[nH]c(-c2ccc(C(F)(F)F)cc2)n1`, for which the inhibition was 8.57%.

Turning to `Cc1nn2c(NCCN(C)C)c3c(nc2c1-c1ccccc1)CCC3`, the inhibition was 10.3%.

Take `CC(C)(C)C(=O)Nc1c(Br)c(C2CC2)nn1-c1ccccc1`: the inhibition was 6.88%.

For the compound `COc1cc(NC(=O)c2cncc(-c3ccc(C#N)cc3)c2)cc(C(=O)Nc2cccc(C(F)(F)F)c2)c1`, the inhibition was 3.5%.

With `Cc1cc(C)c(NC(=O)CN2C(=O)NC(Cc3ccccc3)C2=O)c(C)c1` (stereo not given), the inhibition is 0.73%.

Take `Cc1ccc(Nc2c3c(nc4ccccc24)CCC3)cc1`: the inhibition is 9.63%.

Take `CC(C)S(=O)(=O)c1csc(NC(=O)Nc2ccc(Cl)cc2)c1Cl`: the inhibition was 6.02%.

Consider `COC(=O)c1ccc(-c2noc(CN(Cc3ccccn3)CC3CCCO3)n2)cc1` (stereo not given), for which the inhibition is 14.6%.

In the case of `Cc1ccc(-n2ncc3c(=O)[nH]cnc32)c(C)c1`, the inhibition was 54% (active).
